We go through 18 molecules from PubChem BioAssay (NCATS).

Where “and” joins values, the source holds several entries; their conditions need not be identical. Equal entries are not always repeated. Results filed as inconclusive are left out. Calls of active or inactive are those of the source. The call rests on the fitted dose curve; in most records, active means well fitted curve in the direction sought with a large enough effect; inconclusive means small, poorly fitted or top-dose-only effect, or another doubt; inactive means no such curve, though single readings can be large; an effect the other way counts as inactive or inconclusive.

The nature of assay [1]: qHTS of pediatric cancer cell lines to identify multiple opportunities for drug repurposing: Primary screen for RD cells (AID 1347104). Further: nearly all actives have a fitted effect of over 55% in size. Further: potency means the concentration at half of the fitted maximal effect. The conditions noted are these: RD rhabdomyosarcoma viability, CellTiter-Glo luminescence, 48 h; series mostly up to 46 µM. An outline of the steps:
(§1)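 Readout: CellTiter-Glo luminescence, 48 h treatment. Controls DMSO (neutral) and bortezomib 2.3 µM final (positive). Potency and efficacy taken from primary-screen concentration-response curves.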
(In general: In qHTS, concentration-response curves come from the screen itself.)

The nature of assay [2]: qHTS of pediatric cancer cell lines to identify multiple opportunities for drug repurposing: Primary screen for Rh30 cells (AID 1347107). Further: nearly all actives have a fitted effect of over 75% in size. The conditions noted are these: Rh30 rhabdomyosarcoma viability, CellTiter-Glo luminescence, 48 h; series mostly up to 46 µM. An outline of the steps: (§2)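 Viability after 48 h compound treatment at 37C, 500-1,000 cells/well, read as ATP luminescence with CellTiter-Glo. Primary screens used 11-point (MIPE, 0.78 nM-46 µM) or 8-point (NPC, 0.59 nM-46 µM) final concentrations; follow-up screens used 11-point dilutions.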

Assay [3] can be described thus: qHTS of pediatric cancer cell lines to identify multiple opportunities for drug repurposing: Confirmatory screen for NB1643 cells (AID 1347109). Further: nearly all actives have a fitted effect of over 45% in size. Further: potency means the concentration at half of the fitted maximal effect. As to conditions: NB1643 neuroblastoma cell viability; series mostly up to 45.9 µM. In outline: as §2
Assay [4] can be described thus: qHTS of pediatric cancer cell lines to identify multiple opportunities for drug repurposing: Confirmatory screen for A673 cells (AID 1347110). Further: nearly all actives have a fitted effect of over 65% in size. Further: potency means the concentration at half of the fitted maximal effect. As to conditions: A673 Ewing sarcoma cell viability; series mostly up to 45.9 µM. An outline of the steps: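 A673 cells at 500-1,000 cells/well were dosed 5 h after plating, in dilution series up to 46 uM final; primary runs used 8 or 11 points and confirmatory runs used 11 points. Viability was read by CellTiter-Glo luminescence after 48 h, against DMSO and 2.3 uM bortezomib controls.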

Assay [5] in a line: qHTS of pediatric cancer cell lines to identify multiple opportunities for drug repurposing: Confirmatory screen for SK-N-MC cells (AID 1347111).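 Further: cells exposed to compound for 48 h before the readout; nearly all actives have a fitted effect of over 70% in size.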 Further: potency means the concentration at half of the fitted maximal effect. As to conditions: SK-N-MC cell viability; series mostly up to 45.9 µM. An outline of the steps: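 SK-N-MC cells at 500-1,000 cells/well in growth media were pre-incubated 5 h, then exposed to compounds at 11-point dilutions for 48 h at 37 degrees C, 5% CO2. Viability was read as CellTiter-Glo luminescence.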

Assay [6] is described as follows: qHTS of pediatric cancer cell lines to identify multiple opportunities for drug repurposing: Primary screen for control Hh wild type fibroblast cells (AID 1347106).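 Further: a drop in luminescence marks cytotoxicity and a rise apparent proliferation; nearly all actives have a fitted effect of over 55% in size.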 As to conditions: Hh wild-type fibroblast viability, CellTiter-Glo luminescence, 48 h; series mostly up to 46 µM. An outline of the steps:
as §2

Assay [7] is described as follows: qHTS of pediatric cancer cell lines to identify multiple opportunities for drug repurposing: Primary screen for Rh18 cells (AID 1347102). Further: nearly all actives have a fitted effect of over 65% in size. Further: potency means the concentration at half of the fitted maximal effect. As to conditions: Rh18 rhabdomyosarcoma viability, CellTiter-Glo luminescence, 48 h; series mostly up to 46 µM. An outline of the steps: as §2
Assay [8] in a line: qHTS of pediatric cancer cell lines to identify multiple opportunities for drug repurposing: Primary screen for MG 63 (6-TG R) cells (AID 1347105). Further: nearly all actives have a fitted effect of over 50% in size. Further: potency means the concentration at half of the fitted maximal effect. As to conditions: MG 63 (6-TG R) viability, CellTiter-Glo, 48 h; series mostly up to 46 µM. In outline:
as §1

Assay [9] can be described thus: qHTS of pediatric cancer cell lines to identify multiple opportunities for drug repurposing: Primary screen for Rh41 cells (AID 1347108). Further: nearly all actives have a fitted effect of over 70% in size. Further: potency means the concentration at half of the fitted maximal effect. The conditions noted are these: Rh41 rhabdomyosarcoma viability, CellTiter-Glo luminescence, 48 h; series mostly up to 46 µM. An outline of the steps:
as §1

The nature of assay [10]: qHTS of pediatric cancer cell lines to identify multiple opportunities for drug repurposing: Primary screen for OHS-50 cells (AID 1347103). Further: nearly all actives have a fitted effect of over 40% in size. Further: potency means the concentration at half of the fitted maximal effect. The conditions noted are these: OHS-50 osteosarcoma viability, CellTiter-Glo luminescence, 48 h; series mostly up to 57.3 µM. In outline: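 Cells (500-1,000/well) rested 5 h, then received compounds for 48 h; metabolically active cells were measured by CellTiter-Glo luminescence. Final concentrations spanned up to 46 µM (MIPE, 11-point) or 0.59 nM-46 µM (NPC, 8-point) in primary screens, 11-point in follow-ups.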

For the molecule `CNCC[C@H](Oc1cccc2ccccc12)c1cccs1`, the Potency in assay [1] was 26.6 µM (active) and 4.69 µM (active); in [4], 14.7 µM (active); in assay [5] it was 6.57 µM (active). For the same molecule, the Potency result in assay [2] and in assay [3] was “inactive” throughout.
As to `Cc1nnc(NS(=O)(=O)c2ccc(N)cc2)s1`, the Potency result in assay [6] and in assay [2] was “inactive” in each case.
For `O=c1cc(O)c(Cl)c[nH]1`, the Potency entry in assay [7], in assay [8], in [6] and in assay [2] was “inactive” in each case.
In the case of `COc1ccc2cc3[n+](cc2c1OC)CCc1cc2c(cc1-3)OCO2`, the Potency in [1] was 10.5 µM (active); in assay [8], 26.6 µM (active). Besides, the Potency entry in [6] and in assay [2] was “inactive” throughout.
For the molecule `Cc1cccc(N(C)C(=S)Oc2ccc3ccccc3c2)c1`, the Potency result in [7], in assay [1], in assay [8], in assay [6], in assay [2] and in assay [9] was “inactive” in each case. The Potency result in assay [3] and in assay [4] was “inactive” each time.
As to `CCC(=O)O[C@]1(C(=O)SCF)[C@H](C)C[C@H]2[C@@H]3C[C@H](F)C4=CC(=O)C=C[C@]4(C)[C@@]3(F)[C@@H](O)C[C@@]21C`, the Potency entry in assay [7], in assay [1], in assay [8], in [6], in [2] and in [9] was “inactive” each time. The Potency result in [3] and in assay [5] was “inactive” throughout. Besides, the Potency in [4] is 1.04 µM (active).
For `CCOC(=O)[C@H](CCc1ccccc1)N[C@H]1CCc2ccccc2N(CC(=O)O)C1=O`, the Potency in assay [1] is 26.4 µM (active). For the same molecule, in assay [6], the Potency result is “inactive”.
`O=c1oc2c(O)c(O)cc3c(=O)oc4c(O)c(O)cc1c4c23`: the Potency entry in [7], in assay [8], in assay [6], in assay [2] and in assay [9] was “inactive” each time.
Turning to `Oc1c(Cl)cc(Cl)c2cccnc12`, the Potency was 12.3 µM (active) and 27.3 µM (active) in assay [10]; 5.31 µM (active) and 26.4 µM (active) in assay [1]; 6.68 µM (active) and 11.8 µM (active) in assay [8]; 23.5 µM (active) in assay [9]; 18.5 µM (active) in [3]; 8.27 µM (active) in assay [4]. For the same molecule, the Potency in assay [5] is 13.1 µM (active). Moreover, the Potency entry in [6] is “inactive”.
On to `CCCc1nc(C)c2c(=O)[nH]c(-c3cc(S(=O)(=O)N4CCN(CC)CC4)ccc3OCC)nn12`, for which, in assay [6], the Potency result was “inactive”. In assay [9], the Potency was 14.8 µM (active).
With `N=C(N)c1ccc(OCCCCCOc2ccc(C(=N)N)cc2)cc1`, in [1], the Potency is 18.7 µM (active). The Potency entry in assay [8], in assay [6] and in [2] was “inactive” each time.
Turning to `O=NN(CCCl)C(=O)NC1CCCCC1`, the Potency entry in assay [7], in assay [1], in [8], in assay [6], in assay [2] and in [9] was “inactive” each time. Further, the Potency result in [3], in assay [4] and in [5] was “inactive” in each case.
Regarding `CO[C@@]12[C@H](COC(N)=O)C3=C(C(=O)C(C)=C(N)C3=O)N1C[C@@H]1N[C@@H]12`, the Potency in assay [7] is 18.7 µM (active); in assay [1], 18.8 µM (active) and 18.7 µM (active); in assay [8], 14.8 µM (active); in assay [9] it was 13.3 µM (active) and 11.8 µM (active); in assay [3], 1.04 µM (active); in [4], 3.69 µM (active). Besides, in assay [5], the Potency is 2.08 µM (active). The Potency result in [6] was “inactive”.
Consider `COc1ccc(C(=O)CC(=O)c2ccc(C(C)(C)C)cc2)cc1`, for which the Potency result in assay [10], in assay [8], in [6], in assay [2], in assay [3] and in assay [4] was “inactive” each time. The Potency in assay [5] is 26.1 µM (active).
Take `C[C@@H]1C[C@H]2[C@@H]3CCC4=CC(=O)C=C[C@]4(C)[C@@]3(Cl)[C@@H](O)C[C@]2(C)[C@@]1(OC(=O)c1ccco1)C(=O)CCl`: the Potency is 15.5 µM (active) and 15.3 µM (active) in [10]; 8.33 µM (active) in [1]; 23.5 µM (active) in assay [8]; 0.369 µM (active) in assay [3]; 2.61 µM (active) in assay [4]; 0.827 µM (active) in [5]. Also, the Potency result in assay [6] and in [2] was “inactive” in each case.
On to `CC(C(=O)O)c1ccc2c(c1)CC(=O)c1ccccc1S2` (stereo unspecified), for which the Potency entry in [7], in assay [8], in assay [6], in [2], in [9] and in assay [3] was “inactive” each time. Further, the Potency result in assay [5] was “inactive”.
Turning to `CC[C@H](C)C(=O)O[C@H]1C[C@@H](C)C=C2C=C[C@H](C)[C@H](CC[C@@H]3C[C@@H](O)CC(=O)O3)[C@H]21`, the Potency result in [1] and in [6] was “inactive” throughout. Moreover, the Potency in [8] was 4.22 µM (active) and 4.69 µM (active).
In the case of `COC(=O)Nc1nc2ccc(Sc3ccccc3)cc2[nH]1`, the Potency in assay [10] is 1.23 µM (active) and 3.06 µM (active); in [8], 668 nM (active) and 1.18 µM (active); in assay [4] it was 1.17 µM (active); in [5], 1.04 µM (active). Besides, the Potency entry in assay [6] and in assay [2] was “inactive” throughout.
